{"source": "paper PMC5913336", "about": "“True equilibrium measurement of transcription factor-DNA binding affinities using automated polarization microscopy”", "note": "pKd: −log10 of the molar value."}
{"molecular_target": "T1, Eip93f (Drosophila melanogaster, UniProt Q9VD60 752-830)", "T1 sequence": "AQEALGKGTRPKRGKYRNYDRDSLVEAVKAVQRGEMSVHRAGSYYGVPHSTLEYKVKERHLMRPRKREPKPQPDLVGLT", "experiment": "FP; 33 mM phosphate pH 7.0, 90 mM NaCl, 0.01% Tween 20, 0.1 mM DTT, 0.5% agarose; room temperature", "settings": "tags: N-GST (pGEX-6P-1, kept); dsDNA, one strand shown"}
{"sequence": "CATAGCAGAAAATCG", "binding signal": "23.3 Kd / Kd of best base at the position"}
{"sequence": "CCTAGCCGAAAATCG", "binding signal": "1.59 Kd / Kd of best base at the position"}
{"sequence": "CATAGCCGAAATTCG", "binding signal": "1.52 Kd / Kd of best base at the position"}
{"sequence": "CAGAGCCGAAAATCG", "binding signal": "1.49 Kd / Kd of best base at the position"}
{"sequence": "CATGGCCGAAAATCG", "binding signal": "1.39 Kd / Kd of best base at the position"}
{"sequence": "AATAGCCGAAAATCG", "binding signal": "1.22 Kd / Kd of best base at the position"}
{"molecular_target": "T2, Br (Drosophila melanogaster, UniProt Q24206 697-775)", "T2 sequence": "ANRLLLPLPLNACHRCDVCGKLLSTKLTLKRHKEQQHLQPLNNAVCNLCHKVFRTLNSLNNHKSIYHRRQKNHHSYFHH", "experiment": "FP; 33 mM phosphate pH 7.0, 90 mM NaCl, 0.01% Tween 20, 0.1 mM DTT, 0.5% agarose; room temperature", "settings": "tags: N-GST (pGEX-6P-1, kept); dsDNA, one strand shown"}
{"sequence": "GGAATTAGAAAGC", "binding signal": "1.36 Kd / Kd of best base at the position"}
{"sequence": "GGTATTAGAAAAC", "binding signal": "2.13 Kd / Kd of best base at the position"}
{"sequence": "GGAATTAGGAAAC", "binding signal": "2.63 Kd / Kd of best base at the position"}
{"sequence": "GGAATTAGCAAAC", "binding signal": "6.43 Kd / Kd of best base at the position"}
{"sequence": "GGAATTAGAAGAC", "binding signal": "1.24 Kd / Kd of best base at the position"}
{"sequence": "GTAATTAGAAAAC", "binding signal": "2.7 Kd / Kd of best base at the position"}
{"sequence": "GGAATTAGATAAC", "binding signal": "1.59 Kd / Kd of best base at the position"}
{"sequence": "GGAATTCGAAAAC", "binding signal": "> 1590 Kd / Kd of best base at the position"}
{"sequence": "GGCATTAGAAAAC", "binding signal": "2.73 Kd / Kd of best base at the position"}
{"sequence": "GGGATTAGAAAAC", "binding signal": "1.54 Kd / Kd of best base at the position"}
{"sequence": "GGAATTAGAAATC", "binding signal": "1.02 Kd / Kd of best base at the position"}
{"sequence": "GCAATTAGAAAAC", "binding signal": "3.05 Kd / Kd of best base at the position"}
{"sequence": "GGAATCAGAAAAC", "binding signal": "> 1590 Kd / Kd of best base at the position"}
{"sequence": "GGAGTTAGAAAAC", "binding signal": "2.41 Kd / Kd of best base at the position"}
{"sequence": "GGAATTAGAAAAC", "pKd": "~8.20"}
{"sequence": "GGAATTAGAAAAT", "binding signal": "1.5 Kd / Kd of best base at the position"}
{"sequence": "GGAATTAGAACAC", "binding signal": "1.98 Kd / Kd of best base at the position"}
{"sequence": "TGAATTAGAAAAC", "binding signal": "2.02 Kd / Kd of best base at the position"}
{"sequence": "GGAATAAGAAAAC", "binding signal": "> 1590 Kd / Kd of best base at the position"}
{"sequence": "GGAATGAGAAAAC", "binding signal": "> 1590 Kd / Kd of best base at the position"}
{"sequence": "CGAATTAGAAAAC", "binding signal": "1.68 Kd / Kd of best base at the position"}
{"sequence": "AGAATTAGAAAAC", "binding signal": "1.96 Kd / Kd of best base at the position"}
{"sequence": "GGAACTAGAAAAC", "binding signal": "4.4 Kd / Kd of best base at the position"}
{"sequence": "GGAATTAGAATAC", "binding signal": "1.82 Kd / Kd of best base at the position"}
{"sequence": "GGAATTAGAAACC", "binding signal": "1.42 Kd / Kd of best base at the position"}
{"sequence": "GGAATTGGAAAAC", "binding signal": "438 Kd / Kd of best base at the position"}
{"sequence": "GGAATTAGTAAAC", "binding signal": "6.81 Kd / Kd of best base at the position"}
{"sequence": "GGAATTAGAGAAC", "binding signal": "2.43 Kd / Kd of best base at the position"}
{"sequence": "GGAATTACAAAAC", "binding signal": "109 Kd / Kd of best base at the position"}
{"sequence": "GGAATTAGAAAAG", "binding signal": "1.23 Kd / Kd of best base at the position"}
{"sequence": "GAAATTAGAAAAC", "binding signal": "2.08 Kd / Kd of best base at the position"}
{"sequence": "GGAATTAAAAAAC", "binding signal": "> 1590 Kd / Kd of best base at the position"}
{"sequence": "GGACTTAGAAAAC", "binding signal": "2.43 Kd / Kd of best base at the position"}
